Assay outcomes: PubChem, National Center for Advancing Translational Sciences (NCATS)
GPT2 inhibitor: GPT2 alanine aminotransferase inhibition | Q8TD30 | Recombinant GPT2, coupled pyruvate oxidase/HRP Amplex Red fluorescence | Potency, µM (highest dose often 57.7 µM), inactives show top-dose activity change, negative = inhibition, usual class: inhibitors | hit rate 0.25% among 100,000 | AID 1671188; further: nearly all actives have a fitted effect of over 60% in size
Target sequence (Q8TD30 whole entry, looked up): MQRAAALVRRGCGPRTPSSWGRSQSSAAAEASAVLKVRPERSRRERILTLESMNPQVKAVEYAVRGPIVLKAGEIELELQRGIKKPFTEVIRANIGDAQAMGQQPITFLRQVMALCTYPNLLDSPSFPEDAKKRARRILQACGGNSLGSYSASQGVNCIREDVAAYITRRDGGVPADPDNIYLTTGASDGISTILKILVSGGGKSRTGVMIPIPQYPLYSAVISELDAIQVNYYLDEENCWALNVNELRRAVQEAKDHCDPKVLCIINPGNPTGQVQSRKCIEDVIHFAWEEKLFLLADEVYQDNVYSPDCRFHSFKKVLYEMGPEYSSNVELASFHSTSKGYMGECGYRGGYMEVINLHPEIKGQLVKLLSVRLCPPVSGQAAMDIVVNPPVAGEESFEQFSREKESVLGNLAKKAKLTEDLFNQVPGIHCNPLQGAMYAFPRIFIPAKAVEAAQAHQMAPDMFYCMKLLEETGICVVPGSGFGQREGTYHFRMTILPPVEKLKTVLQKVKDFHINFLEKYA
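Fluorescence read-out: pyruvate from GPT2 turnover coupled to pyruvate oxidase, HRP and Amplex Red (0.2mM ThPP, 0.2U/mL PO and HRP, 50uM Amplex final). Substrates 250uM a-KG, 2mM L-alanine; enzyme 10ng/uL; 30 min RT.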
NPR1 antag: blocks ANP-stimulated signaling of human Npr1 receptor | HEK293 hNpr1 GloSensor cGMP, ANP-stimulated luminescence | AID 1347048 | Potency, µM (top dose mostly 46.3 µM), inactives show at the highest dose activity change, negative = inhibition, actives largely listed as inhibitors | hit rate 1.6% among 76,000 | P16066; calls by dose curve; further: nearly all actives have a fitted effect of over 60% in size
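HEK293 cells stably expressing human Npr1 and cGMP GloSensor pGS-40F, loaded 2 h with 2% GloSensor reagent, given compound 30 min at room temperature. Luminescence read before and 20 min after 0.1 nM hNppA.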
HEK293 tox: kills HEK 293 cells; HEK 293 viability, ATP luminescence (CellTiter-Glo), 48-72 h; Potency, µM (top dose mostly 115 µM), inactives show at the top dose activity change, negative = cytotoxicity, actives largely listed as inhibitors; hit rate 6.6% among 94,000; AID 1345083; further: nearly all actives have a fitted effect of over 60% in size
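Pintool-delivered compounds were incubated with HEK 293 cells (250 cells/well) at 37 degree Celsius for 48 or 72 hr. ATP-dependent luminescence (CellTiter-Glo) then reported remaining viable cells.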
FLuc inh: inhibitors of firefly (Photinus pyralis) luciferase | purified P. pyralis luciferase, luminescence, biochemical | Potency, µM (highest dose often 115 µM), actives largely listed as inhibitors | hit rate 2.5% among 76,000; further: nearly all actives have a fitted effect of over 65% in size
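Purified 10nM P. pyralis luciferase with 10uM D-luciferin and 10uM ATP in 50mM Tris acetate pH 7.5, 10mM Mg acetate, 0.01% Tween-20, 0.05% BSA. qHTS titration; luminescence read by CCD imager.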
3T3 cytotox: NIH 3T3 cell cytotoxicity | hit rate 4.3% among 94,000 | Potency, µM (series often up to 96.7 µM), inactives show at the top dose activity change, negative = cytotoxicity, most hits filed as inhibitors | NIH 3T3 viability, CellTiter-Glo ATP luminescence, 48-72 h; further: nearly all actives have a fitted effect of over 55% in size
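Viability of NIH 3T3 cells after 48 or 72 hr compound treatment at 37 °C was assessed by CellTiter-Glo, with luminescence imaged following a 10 min room-temperature step.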
* = called active by the depositor; i = inactive; ? = inconclusive; . = not tested or not shown; [ ] = another dose, or the depositor's remark. Compounds with a hit are over-represented: about 10% of the library has one in this group of screens. Unless noted, the call rests on the fitted dose curve; in most records, active means well fitted curve in the direction sought with a large enough effect; inconclusive means small, poorly fitted or top-dose-only effect, or another doubt; inactive means no such curve, though single readings can be large; an effect the other way counts as inactive or inconclusive. On the % scale 0 is the no-effect control and ±100 the full control effect; potency means the concentration at half of the fitted maximal effect.

SMILES	GPT2 inhibitor	NPR1 antag	HEK293 tox	FLuc inh	3T3 cytotox
Cc1cccc(N2Cc3c(ncnc3N3CCC(c4ccccc4)CC3)N(C)CC2=O)c1	i	.	?	.	?
COc1ccc(CCNC(=O)c2ccc3nc(-c4ccccn4)oc3c2)cc1	-11.6%	.	?	.	-15.8%
COC(=O)[C@@H]1Cc2c([nH]c3ccccc23)[C@H]2C[C@@H](NCCNC(C)=O)C[C@@H](c3ccc(C)cc3)N21	-3.7%	-12.1%	28.2µM*	i	28.2µM*
Cc1nn(-c2ccc(F)cc2)c(Oc2ccccc2F)c1CCC(=O)NCc1ccco1	2.2%	-18.8%	?	i	35.5µM*
Cc1nn(-c2ccc(C(C)(C)C)cc2)c(C)c1[C@@H]1C=C[C@@H](NC(=O)c2ccc(N(C)C)cc2)C1	-3.5%	-13.2%	?	i	?
COc1ccc(-c2nc(C)nc3c2CN(C(=O)c2cccc(Cl)c2)CC3)cc1	i	.	?	.	?
O=C1Nc2ccc(-c3ccccc3F)cc2C(=O)N2CCN(C(=O)c3ccco3)C[C@@H]12	0.3%[88.5 µM]	1.1%[70.6 µM]	?	i	?
COc1cccc(NC(=O)[C@@H]2C[C@@H](c3ccc(F)cc3)N(Cc3ccccc3)C2)c1	-8.5%[88.5 µM]	?	?	i	31.6µM*
COc1ccccc1N1CCC(N2CCN(CCCc3ccccc3)C(CCO)C2)CC1 (stereo unspecified)	i	-7.8%	?	i	?
c1cncc(-c2cc(-c3ccc4cn[nH]c4c3)cn3cncc23)c1	-17.8%[88.5 µM]	-11.6%[70.6 µM]	?	?	?
COc1ccc(Cl)cc1-c1ccc2c(c1)C(=O)N1CCN(C(=O)c3cccs3)C[C@@H]1C(=O)N2	-3.8%	-15.9%	?	i	-27.6%
O=C1CC2(CCN(C(=O)C3CCCN(C(=O)c4ccccc4F)C3)CC2)Oc2ccccc2N1 (stereo unspecified)	?	.	?	.	-21.0%
CCCc1ccc([S+](=O)([O-])N2CCC3(CC2)[C@H](C(=O)OCC)[C@@H](O)C(=O)N3C)cc1	.	.	-29.5%	.	?
O=C(NCCN1CCOCC1)[C@H]1C[C@@H](O)[C@H](O)[C@@H]2N=C(Nc3ccc(-n4cccn4)cc3)S[C@@H]21	i	-0.2%	-18.3%	35.5µM*	-15.8%
NCc1ccccc1-c1ccsc1	-3.0%[88.5 µM]	.	0.4%[172 µM]	.	i
O=C(Nc1cccnc1)c1ccnc(-c2nnc3ccc(N4CCOCC4)nn23)c1	0.1%[88.5 µM]	9.1%[70.6 µM]	-9.5%[172 µM]	i	100µM*
CC[C@H]1CN(C(=O)Nc2cccc(C(F)(F)F)c2)CC[C@H]1CC(=O)NCc1ccc(OC)cc1	-6.8%	?	39.8µM*	i	?
O=C(c1ccoc1)N1CC(Oc2cccc(-c3nc(-c4ccccc4)no3)c2)C1	i	5.4%	?	?	?
Fc1ccc(CNC[C@H]2Cn3c(-c4ccc(Cl)cc4)cnc3CO2)cc1	-1.7%[88.5 µM]	?	79.4µM*	i	?
O=C(Cc1ccsc1)N1CCOc2ccc(CN3CCc4ccccc4C3)cc2C1	i	-5.1%	?	i	?
Cc1ccc2nc([C@H]3CCN(Cc4ccc(C(F)(F)F)cc4)C3)[nH]c2c1	?	?	28.2µM*	i	35.5µM*
Cc1noc(C)c1S(=O)(=O)N[C@@H]1C[C@H](Cn2cc(-c3cccnc3)nn2)[C@@H](O)[C@H]1O	-5.4%	-1.7%	39.8µM*	i	22.4µM*
COc1ccc(C(=O)N2CCC(Oc3cccc(F)c3)C2)cn1 (stereo unspecified)	i	.	-19.6%	.	?
O=C1NC(=NC2CCCC2)C2(CCCN(CC3CCCCC3)C2)N1c1cccnc1 (stereo unspecified)	-1.3%	.	?	.	7.08µM*
COc1ccc(OCC2(C)COc3ccc(C(=O)N(C)C)cc3N2)cc1 (stereo unspecified)	-16.7%[88.5 µM]	?	?	i	-30.2%[138 µM]
COc1ccc(Cl)cc1C(=O)NC1CCCN(c2cc(-c3ccc(F)cc3)[nH]n2)C1 (stereo unspecified)	?	-22.4%	?	?	?
COc1ccc(CN2C(=O)COC[C@H]2C(=O)Nc2ccc(OC)c(C(F)(F)F)c2)cc1	i	?	44.7µM*	i	?
CCOC(=O)C1(Cc2cccc(Cl)c2)CCCN(C(=O)c2csc(C(C)=O)c2)C1 (stereo unspecified)	i	-16.8%	39.8µM*	?	-19.0%
